Compound activity (PubChem)
Only a selection was taken, and hits are over-represented in it overall.
Dicer inh = human Dicer pre-microRNA cleavage inhibition; AID 1347074; cat-ELCCA pre-miR-21 Dicer processing, chemiluminescence; hits give high values; Q9UPY3; actives 6% (n = 47,000); z-score at 25 µM; in the data active = z-score above about 3, passing the limit was not always enough;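 also: plate controls were vehicle for no effect and no enzyme for full effect; higher signal means more uncleaved substrate so more Dicer inhibition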
* marks the source's active call; other numbers are inactive results.

SMILES	Dicer inh
CN(C)c1ccc(NC(=O)CC2Sc3ccccc3NC2=O)cc1 (centres undefined)	-0.08
O=c1oc2ccccc2cc1S(=O)(=O)c1ccccc1	-0.85
Cc1ccccc1C1CC(c2ccccc2Cl)Nc2nc(N)nn21 (centres undefined)	-0.09
CC(Sc1nnc2sc3ccccc3n12)C(=O)O (centres undefined)	0.44
CC1(C)CC(=O)C2=C(C1)Nc1ccccc1NC2c1cccc(Br)c1 (centres undefined)	3.5*
Cc1cc(C)cc(NC(=O)Oc2ccccc2N2CCCCC2)c1	10
CC1=CC(c2ccc(Cl)cc2)n2nc(NC(=O)c3ccco3)nc2N1 (centres undefined)	9.8*
COc1ccc(N2C(=O)C3ON(c4ccccc4)C(c4cc(Br)ccc4O)C3C2=O)cc1 (centres undefined)	2.5
CCOC(=O)N/N=C(\Cc1ccccc1)c1ccccc1	0.39
Cc1c(Br)c(C(F)(F)F)nn1CC(=O)N1CCc2ccccc2C1	-0.61
CC(C)Oc1ccc(C2N3CC4(C)CN2CC(C)(C3)C4=O)cc1 (centres undefined)	0.16
CCCCOC(=O)Nc1nnc(C)s1	-0.67
COc1ccc(C2Nn3c(nnc3-c3ccccc3)SC2C(=O)NCC2CCCO2)cc1Cl (centres undefined)	6.6*
S=C(NCC1CC1)N/N=C/c1ccccc1Cl	19
O=C(Nc1ccc(Oc2ccccc2)cc1)c1cnccn1	0.44
Cc1csc2ncnc(N3CCN(S(=O)(=O)c4ccc(Cl)cc4)CC3)c12	0.31
CCCC1CC(C)(c2csc(Cc3ccc(OCC)cc3)n2)OC1=O (centres undefined)	4.9*
Cc1ccc2oc(-c3ccc(Br)cc3)cc(=O)c2c1	0.77
Cn1c(=O)c2c(nc(Oc3cccc4cccnc34)n2C)n(C)c1=O	0.6
CCOc1cc(C2C(C(=O)OCCSCC)=C(C)NC3=C2C(=O)CC(C)(C)C3)ccc1O (centres undefined)	1.2
Cc1cccc(C)c1OCCCc1c(C)n[nH]c1C	-0.53
CCCOC(=O)Nc1sc2c(c1C(=O)OCC)CCCC2	0.6
CCOC(=O)C1(C)C(Br)=C(Nc2ccc(Cl)cc2)C(=O)N1c1ccccc1 (centres undefined)	1.2
C=CCN1C(=O)C(O)(CC(=O)c2cc(C)ccc2C)c2ccccc21 (centres undefined)	9.4*
Cc1nc2c(cnn2-c2ccccc2)c(=O)o1	-1.4
SMILES	Dicer inh
O=C(CC1(O)C(=O)Nc2ccc(Cl)cc21)c1ccc(Cl)cc1 (centres undefined)	-0.72
CNc1ccc(CSc2ccc(C(F)(F)F)cn2)cc1C(F)(F)F	0.76
COc1ccc(-c2c(C(F)(F)F)oc3cc(O)cc(O)c3c2=O)cc1	5.3*
O=C(c1ccc(Br)cc1)C(C(=O)N1CCN(c2ccccc2)CC1)n1ccccc1=O (centres undefined)	-0.57
OCCCc1nc2n(n1)C(c1ccccc1Cl)C=C(c1ccc(F)cc1)N2 (centres undefined)	0.95
CCOC(=O)CSc1nc(C)c2cc(OC)ccc2n1	3.6*
CC(=O)c1sc2nc(C)cc(C)c2c1N	-1.6
CCOC(=O)C1=NOC2C(=O)N(c3ccc(Br)cc3)C(=O)C12 (centres undefined)	1.2
CCOC(=O)/C(C)=N/Nc1ccc(F)cc1	0.97
Nc1sc(-c2ccccc2)cc1-c1n[nH]c(=S)n1Cc1ccccc1	-8.9
O=C(Nc1ccc(Cl)cc1)c1cnc(Sc2ccccc2)cc1C(F)(F)F	-0.03
CCC(=O)Nc1c(C#N)c(C)c(C)n1Cc1cccs1	6
CC(C)CC(NC(=O)Cc1ccsc1)C(=O)NNC(=O)c1ccccc1Cl (centres undefined)	-0.88
CCOC(=O)C1(C#N)C(c2ccccc2)C(c2cccs2)=NN1c1ccc([N+](=O)[O-])cc1 (centres undefined)	-0.27
O=C(COc1ccccc1)NC1C(=O)N2C(C(=O)O)=C(Cl)CSC12 (centres undefined)	-0.43
CCN(CC)c1nc2ccccc2c(=O)s1	3.7*
CSc1cc(-c2ccc(Cl)cc2)[nH]n1	0.25
COc1ccc(OC)c(NS(=O)(=O)c2ccc(Cl)cc2)c1	1.2
CCOC(=O)C1=C(C)NC2=C(C(=O)CC(c3ccccc3)C2)C1c1cc(C)sc1SC (centres undefined)	0.21
FC(F)(F)c1cccc(NNC(=S)Nc2ccccc2)c1	-0.98
N#Cc1ccc(C#CCOC(=O)Nc2ccccc2)cc1	-8
COc1cccc(C(Nc2cc(C)ccn2)c2ccc3cccnc3c2O)c1 (centres undefined)	7.7
O=C(CC1(O)C(=O)Nc2ccccc21)c1cccc2ccccc12 (centres undefined)	5.2*
CCCS(=O)(=O)c1c(S(=O)(=O)CCC)c2ccc(C(N)=O)cn2c1C(=O)c1ccc(F)cc1	35
COC(=O)C1=C(C)NC2=C(C(=O)CCC2)C1c1sc2ccccc2c1C (centres undefined)	-3.4
SMILES	Dicer inh
CCCSc1ncccc1C(=O)Nc1cc(C)no1	-0.48
COc1ccc(NC(=O)c2ccc([N+](=O)[O-])o2)c(OC)c1	1.8
O=C(O)C(c1ccccc1)C1CCCC1 (centres undefined)	-1.7
Cc1cccc(NC(c2ccccc2F)c2ccc3cccnc3c2O)n1 (centres undefined)	0.26
C=CCOC(=O)Oc1ccc2c(=O)c(Oc3cc(C)cc(C)c3)coc2c1	3*
COC(=O)CSc1cc(C)nc(N)n1	-0.59
COc1ccc(C2C(C(=O)OC(C)C)=C(C)NC3=C2C(=O)CC(c2ccccc2OC)C3)cc1OC (centres undefined)	-0.67
CCCc1cnc(N2CCN(c3ncnc4scc(-c5ccccc5)c34)CC2)nc1	-1.7
O=C1S/C(=C\c2ccc(F)cc2)C(=O)N1c1ccccc1	1.3
Cc1cc2nc3c(c(C(F)(F)F)n2n1)CCc1ccccc1-3	-1.6
Cc1cc(Br)c(NC(=S)NC(=O)C(C)(C)C)c(Br)c1	-0.8
O=C1CC(c2ccc(Cl)cc2)CC2=C1C(c1cccs1)n1c(nc3ccccc31)N2 (centres undefined)	0.27
CC1CCN(C(=O)Cn2nnc3sc4c(c3c2=O)CCCC4)CC1	3.5*
CN(C)S(=O)(=O)N(CC(=O)Nc1ccc2c(c1)OCO2)c1ccccc1	-1.1
Nc1nc(-c2ccncc2)nc2sc3c(c12)CCCCC3	4.1*
COc1cccc(C(=O)Nc2nc(SCc3ccc(Cl)cc3)n[nH]2)c1	-0.48
O=c1oc(-c2ccc(-c3ccccc3)cc2)nc2ccccc12	0.22
CC1=CC(C)(C)N(C(=O)CSc2nccc(C)n2)c2ccc(C)cc21	0.13
CCCCc1c(C)c(C#N)c2nc3ccccc3n2c1N1CCN(CCO)CC1	2.5
C/C(=N\NC1=NCCN1Cc1ccccc1)c1ccccc1	-0.14
O=C(Nc1cccc(C(F)(F)F)c1)c1cncc(C#Cc2ccccc2)c1	-2.4
Cc1cc(=O)[nH]c(SCC(=O)c2ccc(F)cc2)n1	1.7
CCOC(=O)C1=C(C)N=C2SC(C)C(=O)N2C1c1ccc(F)cc1 (centres undefined)	0.97
Cc1c(S(=O)(=O)c2ccc(Cl)cc2)csc1C(=O)NN	-1.9
COC(=O)c1cccc(Nc2nc(-c3cccnc3)nc3ccccc23)c1	-1.3
SMILES	Dicer inh
Cc1cc(C)nc(NS(=O)(=O)c2ccc(NC(=O)Nc3ccsc3)cc2)n1	9.9
Cc1cc(=O)[nH]c(SCc2cn3c(C)cccc3n2)n1	4.8*
CNc1nc(-c2ccc(Cl)s2)cs1	0.53
Cc1nnc2n1NC(c1ccc(F)cc1)C(C(=O)NCc1ccco1)S2 (centres undefined)	-1
COC(=O)c1ccc2ncccc2c1	-0.59
Cc1nc(C)c(-c2csc(Nc3ccccc3)n2)s1	5.1*
CCCCOC(=O)C1=C(C)NC2=C(C(=O)CC(C)(C)C2)C1c1ccc(C(=O)OC)cc1 (centres undefined)	-0.14
O=S(=O)(c1ccccc1)n1nccc1C(c1ccccc1)c1ccccc1	1.4
